{"source": "PubChem BioAssay AID485341", "about": "(National Center for Advancing Translational Sciences (NCATS), 2010)", "note": "In all, about 330,000 compounds went through this assay and about 1,700 (0.52%) were called active. The sample as a whole holds a higher share of actives than the screen did. Unmarked numbers belong to inactive results. The call rests on the fitted dose curve; in most records, active means well fitted inhibition curve with a large enough effect; inconclusive means small, poorly fitted or top-dose-only effect; inactive means no such curve, though single readings can be large or run the other way. Potency means the concentration at half of the fitted maximal effect."}
{"target": "Beta-lactamase (Escherichia coli (strain K12)) (UniProt P00811)", "sequence (P00811 whole entry, looked up)": "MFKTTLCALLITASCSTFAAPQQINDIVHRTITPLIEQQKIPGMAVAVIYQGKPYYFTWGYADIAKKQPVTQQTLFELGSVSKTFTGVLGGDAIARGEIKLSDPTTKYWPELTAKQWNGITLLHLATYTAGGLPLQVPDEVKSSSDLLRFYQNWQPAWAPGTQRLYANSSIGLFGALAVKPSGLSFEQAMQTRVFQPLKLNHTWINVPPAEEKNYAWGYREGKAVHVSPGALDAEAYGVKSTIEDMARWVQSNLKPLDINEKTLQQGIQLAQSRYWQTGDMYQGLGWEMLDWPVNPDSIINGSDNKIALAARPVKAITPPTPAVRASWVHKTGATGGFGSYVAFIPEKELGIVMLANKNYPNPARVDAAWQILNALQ", "assay": "qHTS Inhibitors of AmpC Beta-Lactamase (assay without detergent); further: nearly all actives have a fitted effect of over 20% in size;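 on activity change, negative = inhibition: plate controls were no compound for no effect and no enzyme for full effect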", "details": "AmpC nitrocefin hydrolysis, absorbance 480 nm, 0.0001% Triton; series mostly up to 57.1 µM; activity change, negative = inhibition: at the top concentration", "method_in_brief": "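20 mM phosphate pH 7.0 + 0.01% (detergent screen) or 0.0001% Triton X-100; 5.3 nM AmpC reagent; cpd preinc 15 min RT; nitrocefin (800 uM stock) to start; A480 q20 s × 4 min; Activity was normalised to no-enzyme and no-compound control wells.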"}
{"smiles": "Cc1ccccc1C(=O)O", "activity change, negative = inhibition": "-15.1%"}
{"smiles": "CCOC(=O)/C(=N\\Nc1cc(Cl)ccc1Cl)N1CCN(C)CC1", "activity change, negative = inhibition": "142%"}
{"smiles": "N#CCC(=O)N/N=C/c1cn(Cc2ccc3ccccc3c2)c2ccccc12", "activity change, negative = inhibition": "-51.5%"}
{"smiles": "CCOC(=O)Cn1c2c(c(-c3ccccc3OC)cc1=O)CCCC2", "activity change, negative = inhibition": "-14.6%"}
{"smiles": "Cn1c2c(c(=O)n(C)c1=O)CN(Cc1ccco1)CN2", "activity change, negative = inhibition": "-21.2%"}
{"smiles": "Cc1cc(O)c(C(=O)/C=C/c2c(F)c(F)c(F)c(F)c2F)c(=O)o1", "Potency": "11.2 µM (active)"}
{"smiles": "O=C(Cc1cccs1)Nc1nnc(SCc2ccc(F)cc2)s1", "activity change, negative = inhibition": "-23.8%"}
{"smiles": "CS(=O)(=O)N1CCN(C(=O)CSc2ccccc2)CC1", "activity change, negative = inhibition": "-3.69%"}
{"smiles": "O=C1OC(OC(=O)c2ccccc2Br)C(N2CCOCC2)=C1Cl", "note": "(centres undefined)", "Potency": "4.47 µM (active)"}
{"smiles": "COc1cccc(/C=N/NC(=O)c2[nH]nc3c2CCc2ccccc2-3)c1O", "Potency": "5.62 µM (active)"}
{"smiles": "CC(C)CCn1c(CN(C)Cc2ccccc2)nc2c1c(=O)n(C)c(=O)n2C", "activity change, negative = inhibition": "87%"}
{"smiles": "COc1cccc(CNC(=O)C2CCN(S(=O)(=O)c3cccc4cccnc34)CC2)c1", "activity change, negative = inhibition": "-3.22%"}
{"smiles": "COCCCNC(=S)N1CCN(c2nc(-c3cccc(OC)c3)cs2)CC1", "activity change, negative = inhibition": "136%"}
{"smiles": "CC(=O)N1C(=O)/C(=C2\\SC(=S)N(NC(=O)c3ccc(O)cc3)C2=O)c2ccccc21", "Potency": "20 µM (active)"}
{"smiles": "O=C1C(Cl)=C(N2CCOCC2)C(=O)N1c1ccccc1", "activity change, negative = inhibition": "-18.7%"}
{"smiles": "O=C(COC(=O)c1ccccc1SCC(=O)NC1CCCCC1)NC1CCCCC1", "activity change, negative = inhibition": "-20%"}
{"smiles": "Cc1oc2nc(SCC(=O)Nc3ccc(S(N)(=O)=O)cc3)nc(NC(=O)c3ccccc3)c2c1C", "activity change, negative = inhibition": "-28.2%"}
{"smiles": "O=c1oc2ccccc2c(CNc2ccccc2)c1[N+](=O)[O-]", "activity change, negative = inhibition": "-36.5%"}
{"smiles": "COc1ccc(C(=O)NCC2CCCN2S(=O)(=O)c2cccs2)cc1OC", "note": "(centres undefined)", "activity change, negative = inhibition": "2.01%"}
{"smiles": "O=C(CSc1nnc(-c2c[nH]c3ccccc23)n1-c1ccc(F)cc1)NCc1ccco1", "activity change, negative = inhibition": "-43%"}
{"smiles": "Cc1cc(C(=O)COC(=O)C2CC2)c(C)n1-c1ccc(F)cc1", "activity change, negative = inhibition": "-17.5% [at 11.4 µM]"}
{"smiles": "CC(=O)NCc1ccc(-c2csc(NC(=O)CCCc3nc4ccccc4c(=O)[nH]3)n2)cc1", "activity change, negative = inhibition": "-1.05%"}
{"smiles": "Cc1nn(Cc2ccc(F)cc2)c(C)c1NC(=O)c1noc2c1CCc1ccccc1-2", "Potency": "11.2 µM (active)"}
{"smiles": "O=C(CSC(=S)N1CCOCC1)c1cc(Br)cc(Br)c1O", "Potency": "20 µM (active)"}
{"smiles": "COCCOC(=O)c1[nH]c2c(c1C)C(=O)CC(c1ccc(OC)cc1)C2", "note": "(centres undefined)", "activity change, negative = inhibition": "19.4%"}
{"smiles": "CCSc1nc2sc3c(c2c(=O)[nH]1)CC(C)(C)OC3", "activity change, negative = inhibition": "-19.1%"}
{"smiles": "COC(=O)c1ccc(NC(=O)CSc2nnc(Cc3cccn3C)n2-c2ccc(F)cc2)cc1", "activity change, negative = inhibition": "144%"}
{"smiles": "O=C(CN1C(=O)NC2(CCCCC2)C1=O)NCCC1=CCCCC1", "activity change, negative = inhibition": "-12.1%"}
{"smiles": "C=CCN(CC=C)S(=O)(=O)c1ccc(C(=O)Nc2nc3c(s2)CCc2ccccc2-3)cc1", "Potency": "8.91 µM (active)"}
{"smiles": "COC(=O)Nc1ccc(S(=O)(=O)N2CCN(CCN3C(=O)C4C5C=CC(C5)C4C3=O)CC2)cc1", "note": "(centres undefined)", "activity change, negative = inhibition": "47.2%"}
{"smiles": "O=C(NCCc1ccco1)C(=O)NCCC1CCCCN1S(=O)(=O)c1ccccc1", "note": "(centres undefined)", "activity change, negative = inhibition": "-16.1%"}
{"smiles": "Cc1ccc(N(CC(=O)Nc2cc(C)cc(C)c2)S(=O)(=O)c2cccc3nonc23)cc1", "Potency": "15.8 µM (active)"}
{"smiles": "CC1CN(c2nc(-c3ccccc3)nnc2-c2ccccc2)CC(C)O1", "note": "(centres undefined)", "activity change, negative = inhibition": "23.1%"}
{"smiles": "CN(C)S(=O)(=O)c1ccc(NC(=O)COC(=O)c2n[nH]c3ccccc23)cc1", "activity change, negative = inhibition": "-36.1%"}
{"smiles": "COc1ccc(C(CC(=O)c2ccccc2)S(=O)(=O)c2ccccc2)cc1", "note": "(centres undefined)", "activity change, negative = inhibition": "-1.57%"}
{"smiles": "NS(=O)(=O)c1ccc(CNC(=O)c2cccc(Oc3ccccc3)c2)cc1", "activity change, negative = inhibition": "-18.7%"}
{"smiles": "N#Cc1ccccc1Sc1ccccc1C(=O)OCC(=O)NC1CCCCC1", "Potency": "35.5 µM (active)"}
{"smiles": "Cc1ccc(C(=O)N/C(=C\\c2ccco2)C(=O)NC2CCS(=O)(=O)C2)cc1", "note": "(centres undefined)", "activity change, negative = inhibition": "-10.6%"}
{"smiles": "Cc1cc(NC(=O)CS(=O)(=O)c2cn(C)c3ccccc23)no1", "Potency": "10 µM (active)"}
{"smiles": "O=C(COC(=O)c1ccccc1Cl)NC1CCCCCCC1", "activity change, negative = inhibition": "-39.4%"}
{"smiles": "COCCN(CCOC)S(=O)(=O)c1ccc(/C(O)=C(\\C#N)c2nc3ccccc3[nH]2)cc1", "activity change, negative = inhibition": "-29.2%"}
{"smiles": "COC(=O)c1ccc(COc2ccc(C#N)cc2)o1", "activity change, negative = inhibition": "-7.25%"}
{"smiles": "O=C(c1ccc(Cl)nc1)N1CCN(S(=O)(=O)c2ccc3c(c2)OCCO3)CC1", "activity change, negative = inhibition": "0.998%"}
{"smiles": "Cc1cc2ccccn2c1C(C[N+](=O)[O-])c1c(F)cccc1Cl", "note": "(centres undefined)", "activity change, negative = inhibition": "-29.1%"}
{"smiles": "CCc1ccc(-n2c(=S)sc3c(=O)n(-c4ccccc4OC)c(=S)[nH]c32)cc1", "activity change, negative = inhibition": "-39%"}
{"smiles": "COc1ccc(-n2c(SCC(=O)NCc3cccs3)nnc2-c2ccoc2C)cc1", "activity change, negative = inhibition": "-16.2%"}
{"smiles": "CCCCCn1c(SCCC(C)C)nc2c1c(=O)[nH]c(=O)n2C", "activity change, negative = inhibition": "-18.6%"}
{"smiles": "CSc1ccc(S(=O)(=O)Nc2cccc(F)c2)cc1", "Potency": "0.251 µM (active)"}
{"smiles": "CC/C(C)=N/Nc1nc2sc3c(c2c(=O)[nH]1)CC(C)(C)OC3", "Potency": "1.12 µM (active)"}
{"smiles": "COc1ccc(-c2nc(CCNC(=O)c3ccc(Br)o3)cs2)cc1", "Potency": "44.7 µM (active)"}
{"smiles": "O=C(CCc1ccccc1Cl)Nc1ccc(S(=O)(=O)Nc2nccs2)cc1", "activity change, negative = inhibition": "-31.9%"}
{"smiles": "O=C(COC(=O)/C=C/c1cccs1)NC1CCCCC1", "activity change, negative = inhibition": "-10.1%"}
{"smiles": "CN(C)c1ccc(C(CNC(=O)c2ccc(F)cc2)c2c[nH]c3ccccc23)cc1", "note": "(centres undefined)", "Potency": "14.1 µM (active)"}
{"smiles": "CCn1nnc(NC(=O)c2c(OC)cccc2OC)n1", "activity change, negative = inhibition": "-5.33%"}
{"smiles": "N#Cc1c(NC(=O)CCCl)sc2c1CCCCC2", "activity change, negative = inhibition": "-10.9%"}
{"smiles": "COc1ccc(C(=O)O)cc1S(=O)(=O)NCc1cccnc1", "activity change, negative = inhibition": "-9.22%"}
{"smiles": "CN(C)/C=N/c1cc(=O)n(C)c(=O)n1CC1CC1", "activity change, negative = inhibition": "-10%"}
{"smiles": "O=C(NCCc1csc(-c2ccccc2)n1)c1ccccc1F", "activity change, negative = inhibition": "-2.06%"}
{"smiles": "CC(C)CCN1C(=O)c2ccc(C(=O)Nc3cccc(S(N)(=O)=O)c3)cc2C1=O", "activity change, negative = inhibition": "-39.5%"}
{"smiles": "CC(C)CC(=O)N1CCN(Cc2cccc(Cl)c2)CC1", "activity change, negative = inhibition": "-1.38%"}
{"smiles": "COc1ccccc1C(=O)Nc1ccc(C)c(S(=O)(=O)N2CCCCC2)c1", "activity change, negative = inhibition": "-3.57%"}
{"smiles": "O=C(O)CN1c2cccc3cccc(c23)S1(=O)=O", "activity change, negative = inhibition": "-20.4%"}
{"smiles": "Cc1csc2ncc(C(=O)N(Cc3ccccc3)c3ccccn3)c(=O)n12", "Potency": "5.62 µM (active)"}
{"smiles": "CCc1ccc(C(=O)NN=C2CCCCCC2)s1", "activity change, negative = inhibition": "-20.7%"}
{"smiles": "O=C(N[C@@H](Cc1ccccc1)C(=O)OCc1ccccc1)c1nc[nH]c1C(=O)N[C@@H](Cc1ccccc1)C(=O)OCc1ccccc1", "activity change, negative = inhibition": "-12.3%"}
{"smiles": "Cc1cc(-c2nnc(CCC(=O)NC(c3ccccc3)c3ccccc3)o2)no1", "activity change, negative = inhibition": "13.8%"}
{"smiles": "COC(=O)c1c(NC(=O)c2ccc(S(=O)(=O)N3CCOCC3)cc2)sc2c1CCN(C(C)C)C2", "activity change, negative = inhibition": "150%"}
{"smiles": "C=CCC1=C/C(=C\\c2c(N)n3nc(CC(=O)N4CCOCC4)sc3nc2=O)C=C(OC)C1=O", "activity change, negative = inhibition": "26.6%"}
{"smiles": "Cc1ccccc1SCC(=O)OCC(=O)N1CC(=O)Nc2ccccc21", "activity change, negative = inhibition": "-16.8%"}
{"smiles": "CC1=C[C@H]2Cc3cc(C)cc(C)c3S(=O)(=O)[C@@H]2C=C1", "activity change, negative = inhibition": "-29.6%"}
{"smiles": "COc1ccccc1N(CC(=O)Nc1ccc(C(F)(F)F)cc1)S(C)(=O)=O", "activity change, negative = inhibition": "41.8%"}
{"smiles": "C/C(=N\\Nc1ncc(Cl)cc1Cl)c1ccc(S(=O)(=O)NCc2ccco2)cc1", "Potency": "31.6 µM (active)"}
{"smiles": "Clc1ccc(C2CC(c3cccs3)n3ncnc3N2)cc1Cl", "note": "(centres undefined)", "Potency": "0.708 µM (active)"}
{"smiles": "CCOc1c2ccc(C(=O)NCc3ccc(OC(F)(F)F)cc3)cc2nn1C", "activity change, negative = inhibition": "46%"}
{"smiles": "O=C(c1cc2cc(Br)cc(Br)c2oc1=O)N1CCOCC1", "activity change, negative = inhibition": "-18.2%"}
{"smiles": "O=C1c2ccccc2NC(c2ccccn2)N1NS(=O)(=O)c1ccccc1", "note": "(centres undefined)", "activity change, negative = inhibition": "-11.1%"}
{"smiles": "CCOC(=O)N1CCC(NC(=O)Cn2cc3c(n2)CCCCC3)CC1", "Potency": "35.5 µM (active)"}
{"smiles": "CCOC(=O)N1CCN(C(=O)CSc2nnc(-c3c[nH]c4ccccc34)n2CCOC)CC1", "activity change, negative = inhibition": "4.38%"}
{"smiles": "CCCC(CNC(=O)COC(=O)C1=NNC(=O)CC1)c1ccc(Cl)cc1Cl", "note": "(centres undefined)", "activity change, negative = inhibition": "71.9%"}
{"smiles": "CSCC[C@H](NC(=O)N1CCn2c1nc1ccccc12)C(=O)NCc1ccc2c(c1)OCO2", "activity change, negative = inhibition": "85%"}
{"smiles": "CC1=CC2=NC(=O)CC(C)(C(=O)N(CC(=O)NC(C)(C)C)Cc3ccccc3)N2C=C1", "note": "(centres undefined)", "activity change, negative = inhibition": "-1.38%"}
{"smiles": "CC(C)CN(C(=O)COC(=O)c1ccc(Cl)c(N)c1)c1c(N)n(Cc2ccccc2)c(=O)[nH]c1=O", "Potency": "28.2 µM (active)"}
{"smiles": "CCC1Oc2ccccc2N(CC(=O)NCCCN2CCN(CC)CC2)C1=O", "note": "(centres undefined)", "activity change, negative = inhibition": "1.42%"}
{"smiles": "COCCn1c(CN2CCC(Cc3ccccc3)CC2)nc2c1c(=O)n(C)c(=O)n2C", "activity change, negative = inhibition": "0.0682%"}
{"smiles": "CC(C)c1nc2sc3c(c2c(=O)n1N)CC(C)(C)OC3", "activity change, negative = inhibition": "-2.5%"}
{"smiles": "CC(C)CN(C(=O)COC(=O)c1ccc2ccccc2c1)c1c(N)n(Cc2ccccc2)c(=O)[nH]c1=O", "activity change, negative = inhibition": "-12.6%"}
{"smiles": "COCCn1c(CN(Cc2ccccc2)Cc2ccccc2)nc2c1c(=O)n(C)c(=O)n2C", "activity change, negative = inhibition": "176%"}
{"smiles": "Nc1c(N(CCCO)C(=O)C2CCCC2)c(=O)[nH]c(=O)n1Cc1ccccc1", "activity change, negative = inhibition": "-5.31%"}
{"smiles": "CCO/C=C1\\C(=O)N(c2ccc(OCC)cc2)C(=O)c2ccccc21", "activity change, negative = inhibition": "-26.1%"}
